The values that follow come from PubChem BioAssay AID488890 (Southern Research Specialized Biocontainment Screening …, 2010).

The whole screen tested about 320,000 compounds, of which about 1,300 (0.41%) were called active. Roughly 3% stayed inconclusive and do not appear here. The rule behind the calls is not given here. A selection follows. Measured potencies and affinities stand elsewhere.

The nature of this test: growth inhibition of non-replicating M. tuberculosis (AID 488890).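 Note: plate controls were DMSO cells for no effect and high antibiotic wells for full effect.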 The following applies: Mycobacterium tuberculosis non-replicating, at 25 µM, stronger effect = higher value.
On to `CC(Oc1ccccc1)C(=O)OCC(=O)Nc1ccc2c(c1)OCO2` (stereo unspecified), for which the inhibition turned out to be 23.9%. With `CCOC(=O)c1sc2nc(C)nc(N3CCN(S(=O)(=O)c4ccccc4)CC3)c2c1C`, the inhibition came out at 34.9%. To `CCOC(=O)c1c(-c2ccccc2Cl)cn2ccccc12` belongs 3.48%; to `CCCCn1c(=O)[nH]c(=O)c2c1nc(-c1ccc(C(F)(F)F)cc1)n2C`, 2.06%; to `C=CCn1c(CCC)nc2ccccc21`, 59.2%. To `Cc1ccc(CNC(=O)COC(=O)CSc2ccc(Br)cc2C)cc1` belongs 71.4%; to `CN(CC(=O)Nc1cccc(F)c1)C(=O)c1ccccc1OCC(=O)Nc1cccc(C(F)(F)F)c1`, 1.32%; to `CCc1cc2cc(C)ccc2nc1SCC(=O)NNC(=O)c1ccco1`, -31.6%.

Take `O=C(O)c1cccc(S(=O)(=O)N2CCC(n3nnc4cc(C(F)(F)F)ccc43)CC2)c1`: the inhibition was 3.59%.

For `CC(=O)c1cccc(NC(=O)N(c2ccccc2)c2ccccc2)c1`, the inhibition turned out to be 4.45%. Consider `Cc1ccc(S(=O)(=O)NCCc2nnc3ccc(SCC(=O)Nc4nc(C)cs4)nn23)cc1`, for which the inhibition was -6.91%.

Consider `CC1=CC(C)(C)Nc2ccc(OC(=O)CCN3C(=O)c4ccccc4C3=O)cc21`, for which the inhibition was 19%. On to `CC1=CC(C)(C)Nc2ccc(OC(=O)CN3C(=O)c4cccc5cccc(c45)C3=O)cc21`, for which the inhibition came to 78.9%. To `COc1ccc([C@H]2CC(=O)C=C(c3cccc(OC(F)(F)F)c3)C2)cc1` belongs 24.7%; to `NC(=O)Nc1cc(Cl)ccc1Cl`, -13.6%.

Regarding `NC(=O)N/N=C1\CCS(=O)(=O)c2ccc(F)cc21`, the inhibition worked out at 1.74%.

As to `S=C(NC1CCCCCC1)NC1CCCC1`, the inhibition is 71.8%. To `O=c1[nH]c(-c2ccncc2)nc2ccccc12` belongs 26.6%. To `c1ccc(-c2nc3ccccc3[nH]2)nc1` belongs 20.2%; to `O=C(COc1ccc(/C=N/NC(=O)C(=O)N2CCCCCC2)cc1)Nc1ccccc1Cl`, 74.1%; to `Cc1ccc(C)c(S(=O)(=O)NCC(c2ccco2)N2CCc3ccccc3C2)c1` (stereo unspecified), 10.8%.

As to `CC(NC(=O)c1ccc(N(C)C)c([N+](=O)[O-])c1)c1ccc(-n2ccnc2)cc1` (stereo unspecified), the inhibition came out at 8.22%. Regarding `COc1ccc(C(=O)NC(C)c2ccc(-n3ccnc3)cc2)cc1[N+](=O)[O-]` (stereo unspecified), the inhibition was 6.19%.

In the case of `O=C(Nc1ccccc1C(F)(F)F)c1ccsc1`, the inhibition is -9.54%.

For the molecule `CN(Cc1cnn(C)c1)Cc1nc(COc2ccccc2)no1`, the inhibition came to 12.5%. To `COc1ccc(OC)c(NC(=O)CSC2=NN3CCCC(=O)N=C3S2)c1` belongs -10.2%; to `O=C(CNCc1ccco1)Nc1ccccc1-n1cccc1`, 5.71%. To `O=C(NCC(c1ccco1)N1CCN(c2ccccc2)CC1)C(=O)NC1CCCCC1` (stereo unspecified) belongs -8.96%; to `Cc1cc2c(cc1C)N(C(=O)CSC1=NCCS1)C(C)(C)c1ssc(=S)c1-2`, 27.9%; to `Cn1c(O)c(N=NC(=O)c2cc(-c3cccs3)nc3ccccc23)c2ccccc21`, -7.82%.

Turning to `O=C(COc1ccc2oc(-c3ccccc3)cc(=O)c2c1)Nc1ccccc1`, the inhibition worked out at 52.2%. To `CCOC(=O)c1cc(=O)c2ccc(OCC(=O)Nc3ccccc3)cc2o1` belongs 0.19%; to `O=C(COc1cc(O)c2c(=O)cc(-c3ccccc3)oc2c1)c1ccccc1`, -7.87%; to `CC(C)(C)OC(=O)COc1cc(O)c2c(=O)cc(-c3ccccc3)oc2c1`, 53.9%. As to `COc1ccc(C(=O)c2ccccc2)c(O)c1`, the inhibition came to 26.2%.

In the case of `Cc1ccc(OCC(=O)OCC(=O)c2ccccc2)cc1C`, the inhibition was determined as 20.6%. To `NC(=O)c1ccc(NC(=O)CN2CCOCC2)cc1` belongs -9.52%; to `Oc1ccc(/C=N/NP(=S)(c2ccccc2)c2ccccc2)c(O)c1O`, -2.4%. Regarding `COc1ccc(OC)c(/C=C/C(=O)OCC(=O)NCc2cccs2)c1`, the inhibition is 22.8%. To `N#Cc1cnn2c(N)c(-c3ccc(Cl)cc3)cnc12` belongs -16.2%; to `CCn1c(CC(=O)Nc2ccc(C)cc2)nnc1SCC(=O)N1CCN(c2ccccc2)CC1`, 21%. As for `COC(=O)c1cc(/C=C/c2ccccc2)[nH]n1`, the inhibition is 15.2%.

Regarding `Cc1cc(NC(=O)/C=C/c2ccccc2)no1`, the inhibition came to 17.2%. On to `Cc1cccc(C)c1NC(=S)NCCCN1CCCC1=O`, for which the inhibition is -28.2%. To `CCOc1ccc(N(CC(=O)Nc2ccc(OC)cc2OC)S(=O)(=O)c2c(C)[nH]c(=O)[nH]c2=O)cc1` belongs 25.1%; to `O=c1c2cnn(-c3ccccc3)c2nc(-c2cccs2)n1-c1ccc(Br)cc1`, 8.85%; to `O=c1oc(-c2cccs2)nc2ccccc12`, 48.8%. As to `N#Cc1c(NCCCO)nc(NCc2ccccc2)c2c1CCN(Cc1ccccc1)C2`, the inhibition was 26.6%.

As for `O=C(COC(=O)c1ccccn1)NC12CC3CC(CC(C3)C1)C2`, the inhibition was determined as 30.9%. To `C/C(=N\NC(=O)c1ccccn1)C12CC3CC(CC(C3)C1)C2` belongs 54.4%; to `O=C(OCC(=O)C12CC3CC(CC(C3)C1)C2)c1cnccn1`, 17.7%. To `O=C(NNC(=O)C12CC3CC(CC(C3)C1)C2)c1ccncc1` belongs 4.55%. For the molecule `CC(C)N1CCN(Cc2nc3ccccc3s2)CC1CCO` (stereo unspecified), the inhibition worked out at 8.77%. Turning to `Cc1cc(C)c2cc(C(=O)Nc3ccc4c(c3)OCO4)[nH]c2c1`, the inhibition is -16.4%.

Regarding `CCOC(=O)c1c(NC(=O)C(C)N2CCN(S(=O)(=O)c3cccs3)CC2)sc2c1CCC(C)C2` (stereo unspecified), the inhibition was -4.48%.

Consider `Cc1ccc(-c2cc(-c3ccc(C)cc3)[n+](C)o2)cc1`, for which the inhibition is 24.7%.

With `COc1ccc(/C=C/C(=O)Oc2ccc(C)cc2)cc1`, the inhibition stood at 65.3%. To `CC1Cc2ccccc2N1C(=O)CCS(=O)(=O)c1cccs1` (stereo unspecified) belongs 15.3%.

With `COc1ccc(CCNC(=O)Cc2ccc(OC)c(OC)c2)cc1OC`, the inhibition amounted to 13.8%. For the molecule `Nc1ccccc1C(=O)OCc1ccc([N+](=O)[O-])cc1`, the inhibition is 3.01%.

Regarding `O=C(OCc1cc([N+](=O)[O-])cc2c1OCOC2)c1ccc2ccccc2n1`, the inhibition worked out at 74.8%. As to `O=C(OCc1cccc([N+](=O)[O-])c1)c1cnccn1`, the inhibition is 17.7%. Consider `COc1ccc(C(C)=O)cc1COC(=O)c1cc(C)nc2ccccc12`, for which the inhibition came out at 7.17%. Regarding `O=C(Cc1ccccc1[N+](=O)[O-])OCc1cccc([N+](=O)[O-])c1`, the inhibition worked out at 34.7%.

Consider `COc1ccc(C(C)=O)cc1COC(=O)c1cc2ccccc2cc1O`, for which the inhibition was found to be 2.94%. To `c1ccc(OCCn2cnc3ccccc32)cc1` belongs 1.01%; to `CSc1ccccc1OCc1cc(C(=O)N(Cc2nccn2C)C(C)C)no1`, -13.1%; to `Cc1ccnc(Nc2nc(-c3sc(C)nc3C)cs2)c1`, 36.1%. With `O=C(NCc1cccnc1)c1cccc(F)c1`, the inhibition is -1.31%.

Regarding `CCn1cc(C(=O)OCC(=O)NCc2ccc3c(c2)OCO3)c(=O)c2ccc(C)nc21`, the inhibition was determined as 40.4%. To `CCC(C(=O)Nc1ccc2c(c1)OCCO2)n1nnc2ccccc2c1=O` (stereo unspecified) belongs 6.85%.

As a reminder, the inhibition is the change of the read-out against control, counted positive when it falls.
